By inhibition is commonly meant the change of the read-out against control, counted positive when it falls.

The structures appear in SMILES notation. Activity calls are given as the source filed them.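 The calls were made as follows, unless noted: active = thallium flux through the channel raised or lowered by more than 3 SD from vehicle-only wells, actives on both sides; inactive = the rest.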

One assay relates to F380Y. Put plainly: modulators of BK channel variants, profiling panel, selectivity assay, cell-based, U2OS BacMam, thallium flux, beta subunits (AID 1259406).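 Also: initial slope of Thallos dye fluorescence rise after thallium is added; log ratio against the mean of 0.3% DMSO vehicle wells on the same plate.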 The following applies: at 30 µM.
A further assay has as its system F380Y/beta1. The description is as above. The following applies: at 30 µM.
The subject of the next assay is F380Y/beta2Delta. The assay is described as above. The note with it: at 30 µM.
The next assay concerns F380Y/beta4. Described as above. The note with it: at 30 µM.
Assay [1] addresses Calcium-activated potassium channel subunit alpha-1 (Homo sapiens) + Leucine-rich repeat-containing protein 26 (Homo sapiens) (UniProt Q12791+Q2I0M4). The description is as above. The following applies: F380Y/Slo1WT/gamma1, at 30 µM.
The test system of the next assay is R275C. Described as above. The following applies: at 30 µM.
The subject of a further assay is R275C/beta1. The assay is described as above. The note with it: at 30 µM.
Another assay deals with R275C/beta2Delta. The assay is described as above. The following applies: at 30 µM.
The test system of the next assay is R275C/beta4. The assay is described as above. The note with it: at 30 µM.
For another assay, the system named is R275C/Slo1WT/beta2. Described as above. The following applies: at 30 µM.
A short description of assay [2]: UWB1.289 ovarian carcinoma cell growth inhibition, synergistic combos for chromothripsis tumors, BGB or cisplatin combos (AID 1671456; in the data active = inhibition above about 80%;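 also: cells exposed to compound for four days; 0% = vehicle DMSO and 100% = killing by high DMSO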). The note with it: UWB1.289 ovarian carcinoma cells, stronger effect = higher value.
The nature of assay [3]: LFS_MB_2R medulloblastoma cell growth inhibition, synergistic combos for chromothripsis tumors, cisplatin combos (AID 1671457; in the data active = inhibition above about 80%;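 also: cells exposed to compound for four days before readout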). The following applies: LFS_MB_2R medulloblastoma cells, stronger effect = higher value.
Assay [4] in a line: MDA-MB-436 breast carcinoma cell growth inhibition, synergistic combos for chromothripsis tumors, BGB or cisplatin combos (AID 1671458; call rule not given here;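 also: cells exposed for 96 hours; 0% = vehicle DMSO and 100% = killing by high DMSO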). The following applies: MDA-MB-436 breast carcinoma growth inhibition, drug combinations, stronger effect = higher value.
A short description of assay [5]: UWB1.289_BRCA1 ovarian cancer growth, cell-based, BGB or cisplatin combinations (AID 1671459; in the data active = inhibition above about 80%). The following applies: UWB1.289 BRCA1 ovarian carcinoma, drug combinations, stronger effect = higher value.
Assay [6] can be described thus: human astrocyte viability loss, single and combined drugs, cytotoxicity control for chromothriptic childhood tumor combination screen, cell-based, BGB or cisplatin IC20 combos (AID 1671460; in the data active = inhibition above about 80%;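 also: cells exposed to compounds for 96 hours before viability readout; 0% = vehicle and 100% = killing control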). The following applies: Human astrocytes, drug combinations, stronger effect = higher value.
Assay [7] can be described thus: growth inhibition of BT084 medulloblastoma cells, cell-based, ICGC_MB145, cisplatin and BGB IC40 combos (AID 1671461; in the data active = inhibition above about 80%;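 also: cells exposed to drugs for 96 hours; 0% = vehicle DMSO and 100% = high DMSO full killing control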). The following applies: drug combinations, stronger effect = higher value.
Assay [8] is described as follows: growth inhibition of RCMB18 medulloblastoma cells, cell-based, cisplatin and BGB IC40 combos (AID 1671462; in the data active = inhibition above about 80%;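 also: cells exposed to compound for four days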). The following applies: stronger effect = higher value.
Assay [9] is described as follows: growth inhibition of CRL1545 osteosarcoma cells, cell-based, cisplatin and BGB IC20 combos (AID 1671464; in the data active = inhibition above about 80%;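 also: cells exposed to compound for 96 hours before readout; 0% = vehicle DMSO and 100% = high DMSO killing control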). The note with it: stronger effect = higher value.
Where [10] appears, read: measured here: inhibition with BGB combination, at 0.05 µM.
The mark [11] stands for this setting: measured here: inhibition with cisplatin combination, at 0.05 µM.
The mark [12] stands for this setting: measured here: combination with cisplatin, at 0.5 µM.
[13] abbreviates: measured here: combination with cisplatin, at 5 µM.
Where [14] appears, read: measured here: BGB combination, at 0.5 µM.
The mark [15] stands for this setting: measured here: BGB combination, at 5 µM.
Setting [16] is: measured here: cisplatin combination, at 0.5 µM.
Setting [17] is: measured here: cisplatin combination, at 5 µM.
The mark [18] stands for this setting: BGB combination, concentration series, at 5 µM.
Where [19] appears, read: cisplatin combination, concentration series, at 5 µM.
Setting [20] is: measured here: combo with BGB IC20, at 0.5 µM.
[21] abbreviates: measured here: combo with cisplatin IC20, at 0.5 µM.
Setting [22] is: cisplatin combination, at 0.5 µM.
Setting [23] is: measured here: BGB IC40 combination 0.05 uM, at 0.05 µM.
[24] abbreviates: measured here: BGB IC40 combination, at 0.05 µM.
Setting [25] is: measured here: with BGB IC20 combination, at 0.5 µM.
[26] abbreviates: measured here: with cisplatin IC20 combination, at 0.5 µM.

Chain of Calcium-activated potassium channel subunit alpha-1 (Homo sapiens) + Leucine-rich repeat-containing protein 26 (Homo sapiens) (Q2I0M4 whole entry, looked up, one chain of several): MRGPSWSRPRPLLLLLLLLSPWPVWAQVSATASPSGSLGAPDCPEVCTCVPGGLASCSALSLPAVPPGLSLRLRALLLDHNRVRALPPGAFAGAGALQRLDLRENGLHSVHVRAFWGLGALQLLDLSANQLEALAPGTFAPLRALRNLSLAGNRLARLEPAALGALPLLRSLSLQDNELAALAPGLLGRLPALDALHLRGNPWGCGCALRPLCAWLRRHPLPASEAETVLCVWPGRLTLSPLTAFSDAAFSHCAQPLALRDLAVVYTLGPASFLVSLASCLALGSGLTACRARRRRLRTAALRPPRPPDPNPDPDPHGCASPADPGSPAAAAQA

As to `COc1cc(C(=O)NS(=O)(=O)c2ccccc2C)ccc1Cc1cn(C)c2ccc(NC(=O)OC3CCCC3)cc12`, the log fold change Tl+ flux with F380Y is 0.278 (active); with F380Y/beta1, 0.461 (active); with F380Y/beta2Delta, 0.327 (active); in the assay with F380Y/beta4, 0.428 (active); in assay [1], 0.314 (active); with R275C it was -0.0565 (inactive). In addition, the log fold change Tl+ flux in the assay with R275C/beta1 is 0.581 (active); in the assay on R275C/beta2Delta, 0.38 (active); in the assay with R275C/beta4, 0.546 (active); in the assay on R275C/Slo1WT/beta2, 0.0699 (inactive).

Regarding `Nc1[nH]c(=O)ncc1F`, the inhibition in [2] (at 0.5 µM) is -7.68% (inactive); in assay [2] (setting [10]), -29.7%; in assay [2] (setting [11]) it was -21.7%; in assay [3] (at 0.5 µM) it was -27.6% (inactive); in assay [3] (setting [12]), -24.1%; in [3] (setting [13]), -29.1%. Besides, the inhibition in assay [4] (at 0.5 µM) is -31.1% (inactive); in assay [4] (setting [14]), -21.4%; in assay [4] (setting [15]), -20.1%; in [4] (setting [16]), -54.4%; in assay [4] (setting [17]) it was -28.4%; in [5] (setting [18]) it was -10.1%. The inhibition in assay [5] (at 0.5 µM) is -22% (inactive); in assay [5] (setting [19]), -7.2%; in assay [6] (at 0.5 µM), -16.9% (inactive); in assay [6] (setting [20]), -11.3%; in assay [6] (setting [21]) it was -15.3%; in assay [7] (at 0.5 µM), -18.1% (inactive). Further, the inhibition is -7.67% in assay [7] (setting [22]); -29% in [7] (cisplatin combination, at 5 µM); -18.5% in [7] (setting [23]); -35% in [7] (single agent, at 5 µM); -4.87% (inactive) in [8] (at 0.5 µM); 12.7% in assay [8] (cisplatin combo, at 5 µM). Besides, the inhibition in [8] (setting [24]) was -1.76%; in [8] (setting [12]), 22.6%; in [8] (single agent, at 5 µM), 67.5%; in assay [9] (at 0.5 µM) it was -33% (inactive); in assay [9] (setting [25]), -8.11%; in assay [9] (setting [26]), -45.4%. The inhibition in assay [9] (single agent, at 0.05 µM) is -16.8%; in assay [9] (single agent, at 5 µM), -1.42%. Further, the log fold change Tl+ flux was 0.0331 (inactive) with F380Y; 0.0164 (inactive) with F380Y/beta1; 0.0238 (inactive) with F380Y/beta2Delta; 0.00948 (inactive) in the assay on F380Y/beta4; 0.00877 (inactive) in assay [1]; 0.0013 (inactive) in the assay on R275C. Also, the log fold change Tl+ flux in the assay with R275C/beta1 is -0.0522 (inactive); in the assay with R275C/beta2Delta, 0.00516 (inactive); with R275C/beta4, -0.00411 (inactive); in the assay with R275C/Slo1WT/beta2, -0.0674 (inactive).

For the molecule `CN(C)CC[C@@H](c1ccc(Cl)cc1)c1ccccn1`, the log fold change Tl+ flux with F380Y is 0.112 (active); in the assay on F380Y/beta1 it was 0.0236 (inactive); with F380Y/beta2Delta it was 0.0413 (inactive); in the assay with F380Y/beta4, 0.0471 (inactive); in assay [1], -0.00445 (inactive); in the assay on R275C, -0.0353 (inactive). The log fold change Tl+ flux in the assay with R275C/beta1 was 0.0461 (inactive); in the assay with R275C/beta2Delta it was 0.00905 (inactive); with R275C/beta4 it was 0.0349 (inactive); in the assay on R275C/Slo1WT/beta2 it was 0.0166 (inactive).

As to `c1cnc(N2CCN(Cc3ccc4c(c3)OCO4)CC2)nc1`, the log fold change Tl+ flux was -0.0152 (inactive) in the assay with F380Y; -0.0184 (inactive) in the assay on F380Y/beta2Delta; 0.0386 (inactive) in assay [1]; -0.0353 (inactive) in the assay on R275C; 0.0391 (inactive) in the assay with R275C/beta1; -0.006 (inactive) with R275C/beta2Delta.

In the case of `CCN1CCN(c2cc3c(cc2F)c(=O)c(C(=O)O)cn3C2CC2)CC1`, the inhibition in [2] (at 0.5 µM) was -2.08% (inactive); in [2] (setting [10]) it was -31.5%; in assay [2] (setting [11]), -8.73%; in assay [3] (at 0.5 µM), -19.4% (inactive); in [3] (setting [12]) it was -28.5%; in assay [3] (setting [13]), -100%. In addition, the inhibition in assay [4] (at 0.5 µM) was -32.9% (inactive); in [4] (setting [14]) it was -15.3%; in assay [4] (setting [15]), -31.3%; in [4] (setting [16]), -56.8%; in assay [4] (setting [17]), -40.4%; in [5] (setting [18]), -7.62%. Also, the inhibition in assay [5] (at 0.5 µM) was -4.92% (inactive); in assay [5] (setting [19]) it was -6.59%; in assay [6] (at 0.5 µM), -1.67% (inactive); in [6] (setting [20]), -3.12%; in assay [6] (setting [21]), -14.1%; in assay [7] (at 0.5 µM), -38.8% (inactive). The inhibition is -21.3% in [7] (setting [22]); -23.4% in assay [7] (cisplatin combination, at 5 µM); -13.2% in assay [7] (setting [23]); -37.9% in [7] (single agent, at 5 µM); -17.8% (inactive) in [8] (at 0.5 µM); -22.9% in assay [8] (cisplatin combo, at 5 µM). The inhibition was -24.4% in assay [8] (setting [24]); -16% in [8] (setting [12]); -19.4% in [8] (single agent, at 5 µM); 13.5% (inactive) in assay [9] (at 0.5 µM); 6.58% in [9] (setting [25]); 15.1% in assay [9] (setting [26]).
